Bioassay records deposited in PubChem BioAssay by several laboratories.
Hits are enriched below; roughly 3.2% of the tested compounds scored in any of these assays.
Dyrk1A ADPGlo: inhibitors of rat Dyrk1A kinase | Q63470 | ADP-Glo luminescence, NFATc1 peptide | inhibition, % at 12.5 µM | hit rate 0.43% among 310,000 | AID 504441; in the data active = inhibition above about 50%;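 also: plate controls were vehicle with enzyme for no effect and no enzyme for full effect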
dFosB activator: mouse delta FosB homodimer activation | purified delta FosB, TAMRA-CDK5 oligo fluorescence polarization; percent of positive-control signal above neutral wells | activation, % at 25 µM | hit rate 0.99% among 340,000;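 active = mean activation above about 17%, with every replicate also reaching it, limit read from the data, passing the limit was not always enough; inconclusive = only one of the two conditions met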
SMARCA2 activ: increases SMARCA2 function in MMTV reporter cells; hit rate 1% among 370,000; MG213 cells, MMTV-luciferase reporter, dexamethasone, overnight; activation, % at 9.1 µM; AID 652017; in the data active = activation above about 7.8%;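 also: 0% = vehicle wells and 100% = reference activator wells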
esBAF inh: SWI/SNF esBAF complex inhibition; reporter increase, % at 12.5 µM; mouse ES cells, Bmi1-luciferase knock-in reporter, 24 h; 100% = twice the neutral-well signal; AID 602393; hit rate 2% among 350,000; in the data active = activation above about 40%; inconclusive = no clear call, values can overlap the other calls;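 also: 0% = median of the plate's neutral control wells and 100% = double that signal; a rise in the Bmi1 reporter signal indicates esBAF inhibition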
CDK5 inh: CDK5/p35 (human) kinase inhibition; Q00535+Q15078; Recombinant CDK5/p35, ADP-Glo luminescence, 60 min; inhibition, % at 10 µM; hit rate 0.01% among 330,000;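 active = highest replicate inhibition of at least 50% and at least 75% of replicates reaching 50%; inconclusive = only one of the two criteria met; inactive = both criteria failed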;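 also: plate controls were DMSO neutral control for no effect and GW8510 at 10 µM for full effect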
Target sequence (Q00535 whole entry, looked up): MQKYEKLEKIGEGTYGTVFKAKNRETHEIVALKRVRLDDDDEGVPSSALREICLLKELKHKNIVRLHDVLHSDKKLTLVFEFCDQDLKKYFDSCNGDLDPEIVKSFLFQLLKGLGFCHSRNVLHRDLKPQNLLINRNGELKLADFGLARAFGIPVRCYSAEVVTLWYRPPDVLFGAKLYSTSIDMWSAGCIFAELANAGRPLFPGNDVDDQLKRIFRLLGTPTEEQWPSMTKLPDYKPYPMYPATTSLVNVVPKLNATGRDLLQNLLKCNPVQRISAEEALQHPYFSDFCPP
Target sequence (Q15078 whole entry, looked up): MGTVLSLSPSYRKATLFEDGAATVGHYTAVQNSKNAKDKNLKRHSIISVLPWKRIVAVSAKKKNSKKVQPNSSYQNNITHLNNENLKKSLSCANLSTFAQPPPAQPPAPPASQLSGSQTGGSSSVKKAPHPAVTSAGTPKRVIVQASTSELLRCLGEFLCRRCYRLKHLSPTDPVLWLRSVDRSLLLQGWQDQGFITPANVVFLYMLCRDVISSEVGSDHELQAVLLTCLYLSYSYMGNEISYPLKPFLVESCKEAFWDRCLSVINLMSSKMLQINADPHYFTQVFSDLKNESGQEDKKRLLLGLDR
Rtt109 Vps75: inhibitors of Candida albicans Rtt109/Vps75 histone acetyltransferase; Q5AAJ8; purified Rtt109/Vps75, ThioGlo CoA-SH fluorescence, 4 h; inhibition, % at 34.9 µM; hit rate 0.16% among 330,000; AID 540336;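 active = inhibition of at least 50% in every replicate; inconclusive = best replicate reaches 50% inhibition but some replicates fall short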
Active calls of the source: *; ? = inconclusive; nt = no result shown.

SMILES | Dyrk1A ADPGlo | dFosB activator | SMARCA2 activ | esBAF inh | CDK5 inh | Rtt109 Vps75
COc1cccc(-c2ncc3ccccn23)c1 | 6.1 | -2.5 | 5.2 | 51.7* | -0.5 | -7.5
CO[C@@H](CN(C)S(=O)(=O)c1ccc(Cl)cc1)[C@H](C)CN(C(=O)Nc1ccccc1F)[C@@H](C)CO | nt | nt | nt | 11.3 | nt | nt
O=S(=O)(N[C@@H]1CC[C@H](CCn2cc(-c3cccc(F)c3)nn2)O[C@@H]1CO)c1ccc(F)cc1 | nt | nt | nt | -1.2 | nt | nt
COc1ccc(/C=C/C(=O)c2ccccc2O)cc1 | 2.1 | 11.0 | nt | 86.9* | -0.5 | 3.6
CC1CCCCN1C(=O)c1cc(-c2ccc(Cl)c(Cl)c2)on1 (centres undefined) | 2.8 | -9.8 | 2.2 | ? | 2.7 | 2.8
CCCCOc1ccc(C(=O)NCC(=O)NC2CC2)cc1 | -5.4 | 0.9 | -1.0 | -1.0 | -2.7 | -27.4
CCOc1cnn(-c2cc(Oc3ccc(C)cc3)ncn2)c(=O)c1Cl | 0.3 | -4.3 | -1.9 | nt | -0.5 | 5.7
C[C@H]1CN([C@@H](C)CO)C(=O)c2cc(C#Cc3ccccc3)cnc2O[C@@H]1CN(C)C(=O)CN(C)C | nt | nt | nt | -2.1 | nt | nt
COc1ccc(C(=O)NCCn2cc(SCC(=O)N3CCOCC3)c3ccccc32)cc1 | 6.1 | -7.2 | -2.8 | 42.2* | -2.3 | 0.8
CO[C@@H]1CN(C)C(=O)c2cc(NC(=O)NC(C)C)ccc2OC[C@@H](C)N(C)C[C@H]1C | nt | nt | nt | 0.1 | nt | nt
CC(=O)Nc1ccc(C(=O)N/N=C/c2cc(Br)cc(Br)c2O)cc1 | 1.0 | 96.6* | -3.3 | 1.2 | -0.1 | 5.1
CO[C@H]1CN(C)C(=O)c2ccc(NC(=O)C3CCCC3)cc2OC[C@@H](C)N(C)C[C@H]1C | nt | nt | nt | -0.6 | nt | nt
COc1ccc(OC)c(Cc2nnc(CCC(=O)N3CCCCC3c3nccs3)o2)c1 (centres undefined) | 4.0 | -5.1 | nt | 47.6* | -1.2 | 3.9
Cn1ccc2cc(OCc3ccccc3)ccc21 | nt | 3.6 | 3.9 | 49.4* | 0.2 | -11.6
COc1cccc(CNC(=O)[C@H]2[C@H](CO)[C@H]3Cn4c(ccc(-c5ccncc5)c4=O)[C@@H]2N3C(C)=O)c1 | nt | nt | nt | 3.0 | nt | nt
CCOC(=O)C1(Cc2cccc(OC)c2)CCCN(C(=O)CNC(C)=O)C1 (centres undefined) | 12.3 | -2.1 | 7.1 | 64.6* | -0.1 | -10.1
Clc1ccc(OCCn2cnc3ccccc32)cc1 | 11.8 | -8.3 | 1.4 | 14.4 | 0.9 | 0.2
CCCOc1ccc(-c2c(=O)n(O)c3ccccc3[n+]2[O-])cc1 | -3.4 | -3.0 | 4.2 | 49.8* | -0.3 | -2.4
C/C=C/c1cnc2c(c1)C(=O)N([C@H](C)CO)C[C@@H](C)[C@@H](CN(C)C(=O)Cc1ccccc1)O2 | nt | nt | nt | 1.1 | nt | nt
CCOC(=O)C1CCN(S(=O)(=O)c2ccccc2[N+](=O)[O-])CC1 | nt | nt | -3.7 | 1.0 | nt | nt
CCCNC(=O)C[C@H]1CC[C@@H]2[C@H](COC[C@@H](O)CN2C(=O)C2CCOCC2)O1 | nt | nt | nt | -2.4 | nt | nt
COc1ccc(NC(=O)c2ccccc2O)c(OC)c1 | 1.7 | -0.7 | 5.6 | 52.7* | 0.8 | 1.4
CCc1ccccc1NC(=O)c1cc2sccc2n1C | 1.2 | -2.5 | -1.3 | 12.0 | -0.8 | -3.8
C[C@@H]1CCCCO[C@H](CN(C)C)[C@@H](C)CN([C@H](C)CO)C(=O)c2cc(NC(=O)Nc3ccc4c(c3)OCO4)ccc2O1 | nt | nt | nt | -3.5 | nt | nt
O=C(CCN1C(=O)/C(=C/c2ccc(F)cc2)SC1=S)Nc1cccnc1 | -3.0 | 19.3* | -4.3 | -7.2 | -0.2 | -10.3
SMILES | Dyrk1A ADPGlo | dFosB activator | SMARCA2 activ | esBAF inh | CDK5 inh | Rtt109 Vps75
COc1c(C(=O)Nc2nnc(C3CC3)s2)csc1Cl | 3.9 | -1.6 | 4.5 | 47.7* | 0.6 | -0.2
COc1cc2sc3cc(NCCCN4CCOCC4)ccc3c(=O)c2cc1OC | 21.6 | 5.1 | 7.3 | 54.6* | -0.1 | -232.8
O=C(NC1CCCN(Cc2ccc(Cl)cc2)C1)C1CCC1 (centres undefined) | -4.2 | -2.3 | -1.6 | -8.2 | 1.0 | -4.9
COc1ccc(CCNC(=O)CNC(=O)c2nn(-c3ccc(OC)c(OC)c3)c(=O)c3ccccc23)cc1OC | -0.9 | -0.8 | -4.7 | -1.3 | -1.3 | 5.0
CCCN1C[C@H](C)[C@H](OC)CN(C)C(=O)c2cc(NC(=O)C3CCC3)ccc2OC[C@H]1C | nt | nt | nt | -2.8 | nt | nt
CC(=O)Nc1ccc(/C=N/N2CCCCC2)cc1 | -0.2 | 6.3 | -1.3 | 61.6* | 1.0 | -6.5
COc1ccc(/C(C)=N/NC(=O)c2ccccc2OCc2ccccc2)c(OC)c1 | -3.6 | 2.1 | 4.9 | 49.7* | 0.9 | 7.0
CSc1c(SCc2ccccc2)cnn(-c2ccccc2)c1=O | -4.1 | -12.6 | 1.5 | nt | -1.7 | 58.1*
O=C(NCC[C@@H]1CC[C@@H](NC(=O)c2ccc3c(c2)OCO3)[C@H](CO)O1)Nc1ccc(Cl)cc1 | nt | nt | nt | 62.9* | nt | nt
N#Cc1c(NC(=O)c2cnn3cccnc23)sc2c1CCCC2 | -8.1 | 5.1 | -0.7 | 42.0* | 1.1 | -1.2
CCCNC(=O)C[C@@H]1C[C@@H]2c3cc(NS(=O)(=O)c4cccc(OC)c4)ccc3O[C@@H]2[C@@H](CO)O1 | nt | nt | nt | -6.2 | nt | nt
CC(=O)N1[C@H](CNC(=O)CN(C)C)[C@H](c2ccc(C3=CCCCC3)cc2)[C@@H]1CO | nt | nt | nt | 4.8 | nt | nt
COc1cccc(OCc2cc(C(=O)N3CCN(c4ccccc4OC)CC3)no2)c1 | 4.3 | -5.9 | 3.7 | 77.5* | -0.8 | -9.7
COc1ccc(CCn2c(-c3ccc(C(C)(C)C)cc3)n[nH]c2=S)cc1OC | 1.6 | -4.0 | 7.9* | nt | 0.6 | 7.7
COc1cccc(-c2ccc3c(c2)[C@H]2[C@H](CCN2C(=O)c2ccccn2)[C@H](CO)N3)c1 | nt | nt | nt | 44.9* | nt | nt
O=C1c2ccccc2C(=O)c2cc(NC(=O)C3CC3)ccc21 | 7.4 | -8.3 | -0.3 | nt | 0.4 | -0.6
COc1ccc(-c2nc3c4ccccc4ccn3c2Cc2cccc(F)c2)cc1OC | nt | nt | 6.1 | 41.4* | nt | nt
Cn1cccc1-c1nc2ccc(NC(=O)c3cccs3)cc2[nH]1 | 4.1 | -2.9 | -0.6 | 64.4* | -0.8 | 6.3
CC(=O)N(/N=C1/C(=O)Nc2ccccc21)c1ccccc1 | 3.4 | -0.3 | 1.2 | 44.5* | 1.2 | -5.8
C[C@H](CO)N1C[C@H](C)[C@H](CN(C)C(=O)Nc2ccccc2)Oc2c(NS(=O)(=O)c3ccc(F)cc3)cccc2C1=O | nt | nt | nt | 2.9 | nt | nt
C[C@@H]1O[C@@H](Oc2c(-c3cc(O)c(O)c(O)c3)oc3cc(O)cc(O)c3c2=O)[C@H](O)[C@H](O)[C@H]1O | 12.9 | -3.1 | -0.7 | -1.6 | 0.1 | 6.2
CC(=O)N1CCN(C(=O)c2ccc(-c3cccc(C(F)(F)F)c3)o2)CC1 | -1.4 | -5.6 | 0.8 | -1.0 | -5.6 | 3.0
Cc1cccc(C)c1NC(=O)Cn1nnc(C(=O)Nc2ccc(F)cc2F)c1N | -1.9 | 45.9* | 0.4 | 7.4 | 1.6 | 2.7
CCN(c1ccc(OC)cc1)S(=O)(=O)c1nnc(NC(=O)COc2ccc(C)cc2)s1 | -0.3 | -10.4 | nt | -3.3 | -2.5 | 56.6*
COc1ccc(CN2C[C@H](O)COC[C@H]3O[C@H](CC(=O)NCc4ccncn4)CC[C@@H]32)cc1 | nt | nt | nt | -0.6 | nt | nt
COc1ccc(-c2ccc(-c3noc(-c4ccco4)n3)c(OC)n2)cc1 | -5.1 | 7.5 | 1.5 | 47.9* | 1.1 | -3.0
